Where a name gives a salt, the structure may show the parent alone.
Tested on: Staphylococcus aureus Sa2 (MRSA, cystic fibrosis isolate)
Assay: growth reduction vs untreated control (OD550); higher = stronger antibacterial activity
Details: 0.1 mM; 24 h
Description: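 Single-dose screen of the MedChem Express Drug Repurposing Library (0.1 mM, 1% DMSO) against planktonic MRSA S. aureus Sa2 (CF isolate) in TSB in 96-well plates, 37 °C aerobic, 24 h. Assays were run in triplicate and repeated twice.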

SMILES	growth reduction
O=C(O)Cc1cc(I)c(Oc2ccc(O)c(I)c2)c(I)c1 [Tiratricol]	100%
CC(C)Nc1nc2cc(Cl)c(Cl)cc2n1[C@H]1O[C@@H](CO)[C@H](O)[C@@H]1O [Maribavir]	92.7%
Cc1c(Cl)c(C)[n+]([O-])c(Cl)c1-c1noc(-c2cc(O)c(O)c([N+](=O)[O-])c2)n1 [Opicapone]	99.2%
C=Cc1cc(O)cc2nc(-c3ccc(O)c(F)c3)oc12 [Prinaberel]	100%
CCN(CC)CC#CCOC(=O)C(O)(c1ccccc1)C1CCCCC1 (stereo not given) [Oxybutynin (chloride)]	94.3%
CN(C)C(=O)/C=C/CNCCOc1ccc(/C(=C(/CC(F)(F)F)c2ccccc2)c2ccc3[nH]nc(F)c3c2)cn1	100%
COc1cc(NCc2ccc3nc(N)nc(N)c3c2C)cc(OC)c1OC [Trimetrexate]	90.4%
C#C[C@]1(OC(C)=O)CC[C@H]2[C@@H]3CCC4=C[C@@H](OC(C)=O)CC[C@@H]4[C@H]3CC[C@@]21C [Ethynodiol diacetate]	92.7%
O=C(CCCCCCNC(=O)c1cnc(N(c2ccccc2)c2ccccc2)nc1)NO [Ricolinostat]	100%
CC1(S(=O)(=O)O)CC(=O)c2ccccc2C1=O (stereo not given) [Menadione bisulfite (sodium)]	99.5%
CCCCCCCCc1ccc(CCC(N)(CO)CO)cc1 [Fingolimod]	100%
Cc1c(C)c2c(c(C)c1O)CCC(C)(COc1ccc(CC3SC(=O)NC3=O)cc1)O2 (stereo not given) [Troglitazone]	97.5%
O=C(O)c1ccc(-n2nc(-c3ccccc3O)nc2-c2ccccc2O)cc1 [Deferasirox]	96.2%
C#C[C@]1(O)CC[C@H]2[C@@H]3CCc4cc(OC)ccc4[C@H]3CC[C@@]21C [Mestranol]	92.6%
Cc1nc(C(=O)NCC(=O)O)c(O)c2ccc(Oc3ccccc3)cc12 [Roxadustat]	99.9%
Clc1ccc(C(Cn2ccnc2)OCc2c(Cl)cccc2Cl)c(Cl)c1 (stereo not given) [Isoconazole (nitrate)]	100%
CNCc1ccc(C)c(NC(=O)c2ccc(Nc3nc(-c4ccccc4)c4ccccc4n3)cc2)c1	100%
CN[C@H]1CN(c2ccc3c(=O)c(C(=O)O)cn(-c4nccs4)c3n2)C[C@@H]1OC [Voreloxin (Hydrochloride)]	100%
CCOC(=O)N1CCC(=C2c3ccc(Cl)cc3CCc3cccnc32)CC1 [Loratadine]	100%
COc1cc(F)c(F)c(Nc2ccc(I)cc2F)c1NS(=O)(=O)C1(C[C@H](O)CO)CC1 [Refametinib]	100%

SMILES	growth reduction
Oc1c(Cl)cc(Cl)cc1Sc1cc(Cl)cc(Cl)c1O [Bithionol]	99.2%
CCC[C@H](Oc1cc(C)c(-n2cc(C(F)(F)F)cn2)c(C)c1)c1ccc(C(=O)NCCC(=O)O)cc1	100%
O=C(O)CNC(=O)c1nc(Cl)c2ccccc2c1O	100%
C=C(C)[C@@H]1CC[C@]2(C(=O)O)CC[C@]3(C)[C@H](CC[C@@H]4[C@@]5(C)CC[C@H](OC(=O)CC(C)(C)C(=O)O)C(C)(C)[C@@H]5CC[C@]43C)[C@@H]12 [Bevirimat]	96.7%
Cc1cc2c(cc1CC(=O)c1sccc1S(=O)(=O)Nc1onc(C)c1Cl)OCO2 [Sitaxsentan (sodium)]	98%
NC1=NCC2c3ccccc3Cc3ccccc3N12 (stereo not given) [Epinastine]	100%
Cc1ccc(C(=O)c2cc(O)c(O)c([N+](=O)[O-])c2)cc1 [Tolcapone]	100%
O=c1[nH]c(=O)n([C@H]2C[C@H](O)[C@@H](CO)O2)cc1F [Floxuridine]	100%
CC[C@@]1(O)C[C@H](O[C@H]2C[C@H](N(C)C)[C@H](O[C@H]3C[C@H](O)[C@H](O[C@H]4CCC(=O)[C@H](C)O4)[C@H](C)O3)[C@H](C)O2)c2c(cc3c(c2O)C(=O)c2c(O)cccc2C3=O)[C@H]1C(=O)OC [Aclacinomycin A hydrochloride]	100%
CCOC(=O)C1=C(C)NC(C)=C(C(=O)OC)C1c1cccc(Cl)c1Cl (stereo not given) [Felodipine]	100%
CN1CCCC(CC2c3ccccc3Sc3ccccc32)C1 (stereo not given) [Metixene hydrochloride hydrate]	100%
C[C@@H](OC[C@@]1(c2ccccc2)CC[C@]2(CCC(=O)N2)CN1)c1cc(C(F)(F)F)cc(C(F)(F)F)c1 [Rolapitant]	100%
O=C(O)C[C@H]1CCc2c1[nH]c1ccc(OCc3ccc(C4CCCC4)c(C(F)(F)F)c3)cc21 [Etrasimod]	99%
COC(=O)/C=C/C(=O)OCCN1C(=O)CCC1=O [Diroximel fumarate]	100%
Cc1nc2sccn2c(=O)c1CCN1CCC(=C(c2ccc(F)cc2)c2ccc(F)cc2)CC1 [Ritanserin]	97.5%
O=C(O)c1ccccc1Nc1cccc(C(F)(F)F)c1 [Flufenamic acid]	93.6%
COc1cc2c(cc1Cc1cccc(Cl)c1F)c(=O)c(C(=O)O)cn2[C@H](CO)C(C)C [Elvitegravir]	100%
COc1cc(C(=O)NS(=O)(=O)c2ccccc2C)ccc1Cc1cn(C)c2ccc(NC(=O)OC3CCCC3)cc12 [Zafirlukast]	100%
COc1cccc(Nc2ncnn3ccc(CN4CC[C@@H](N)[C@H](O)C4)c23)c1	92.5%
CC(C)OC(=O)CCC/C=C\C[C@@H]1[C@@H](/C=C/[C@@H](O)COc2cccc(C(F)(F)F)c2)[C@H](O)C[C@@H]1O [Travoprost]	100%

— the supplement of paper PMC12024424
